From the supplement of paper PMC13380429

System: Vero E6 infected with SARS-CoV-2
Test: inhibition of SARS-CoV-2 cytopathic effect; higher = more antiviral protection, active = above 15
Settings: 48 h

Measured: inhibition of SARS-CoV-2 cytopathic effect

CCO[C@@H](Cc1ccc(OCCc2ccc(OS(C)(=O)=O)cc2)cc1)C(=O)O [tesaglitazar]
inactive: 1 nM -2.83% | 8.33 nM -3.5% | 100 nM 0.15% | 833.33 nM -2.48% | 10000 nM 1.52%

O=C(O)CC[C@H]1CC[C@@](c2cc(F)ccc2F)(S(=O)(=O)c2ccc(Cl)cc2)CC1
inactive: 1 nM -2.65% | 8.33 nM -0.66% | 100 nM -4.1% | 833.33 nM -7.63% | 10000 nM -8.12%

CCN(CC)CCCC(C)Nc1nc(C)cc(Nc2ccc3nc(C)cc(N)c3c2)n1 (stereo not given)
inactive: 1 nM -1.23% | 8.33 nM -0.04% | 100 nM 1.43% | 833.33 nM -0.56% | 10000 nM 0.17%

COc1ccc(Cl)cc1[C@]1(F)C(=O)Nc2cc(C(F)(F)F)ccc21 [flindokalner]
inactive: 1 nM 2.54% | 8.33 nM 0% | 100 nM -1.3% | 833.33 nM 1.03% | 10000 nM -0.62%

Nc1cc(N2CCCCC2)nc(N)[n+]1[O-] [minoxidil]
inactive: 1 nM 0.37% | 8.33 nM 0.28% | 100 nM -0.2% | 833.33 nM 1.1% | 10000 nM -0.33%

c1ccc(OCc2ccc(CCCN3CCOCC3)cc2)cc1 [fomocaine]
inactive: 1 nM 0.24% | 8.33 nM 1.88% | 100 nM 1.23% | 833.33 nM -0.27% | 10000 nM 3.83%

Cc1ccc2c(c1)C(=O)[C@]1(O)CCN(c3ccccc3)C1=N2 (racemic) [blebbistatin-(+/-)]
inactive: 1 nM 0.35% | 8.33 nM -0.695% | 100 nM -1.93% | 833.33 nM -1.36% | 10000 nM -2.33%

CCOC(=O)OC(C)OC1=C(C(=O)Nc2ccccn2)N(C)S(=O)(=O)c2ccccc21 (stereo not given) [ampiroxicam]
inactive: 1 nM 1.01% | 8.33 nM -0.58% | 100 nM 1.16% | 833.33 nM 2.1% | 10000 nM 2.74%

CCN1/C(=C/C(C)=O)Sc2ccc(OC)cc21
inactive: 1 nM 1.8% | 8.33 nM 1.75% | 100 nM -2.1% | 833.33 nM 0.11% | 10000 nM 0.79%

CC1(C)Oc2ccc(C#N)cc2[C@@H](N2CCCC2=O)[C@@H]1O [levcromakalim]
inactive: 1 nM 0.65% | 8.33 nM 1.1% | 100 nM 0.31% | 833.33 nM 1.22% | 10000 nM 2.06%

OC(CCN1CCCCC1)(c1ccccc1)C1CCCCC1 (stereo not given) [trihexyphenidyl]
inactive: 1 nM -14.3% | 8.33 nM -7.63% | 100 nM -2.35% | 833.33 nM -9.38% | 10000 nM -10.1%

C#C[C@]1(OC(C)=O)CC[C@H]2[C@@H]3CCC4=CC(=NO)CC[C@@H]4[C@H]3CC[C@@]21CC (mixture of isomers) [norgestimate]
inactive: 1 nM -3.21% | 8.33 nM 0.96% | 100 nM 1.62% | 833.33 nM -2.37% | 10000 nM -3.22%

Cc1nc(C#Cc2ccnc(Cl)c2)c(C)n1-c1ccc(F)cc1 [basimglurant]
inactive: 1 nM -0.13% | 8.33 nM -0.64% | 100 nM -2.56% | 833.33 nM -1.39% | 10000 nM 4.98%

Cc1ccccc1/N=N/c1ccc(/N=N/c2c(O)ccc3ccccc23)c(C)c1 [sudan-IV]
inactive: 1 nM 8.71% | 8.33 nM -0.01% | 100 nM -4.36% | 833.33 nM -0.99% | 10000 nM -2.29%

COC(=O)N1CCN(Cc2cccc(NC(=O)Nc3ccc(C)nc3)c2F)CC1 [omecamtiv-mecarbil]
inactive: 1 nM -0.03% | 8.33 nM 0.93% | 100 nM -0.98% | 833.33 nM 0.86% | 10000 nM 3.03%

Cc1cc(F)c(Nc2ncnc3cc(OCc4ccccc4)ccc23)cc1O
inactive: 1 nM -3.67% | 8.33 nM -0.24% | 100 nM -1.17% | 833.33 nM -2.03% | 10000 nM -1.32%

N#CCC1(n2cc(-c3ncnc4[nH]ccc34)cn2)CN(C2CCN(C(=O)c3ccnc(C(F)(F)F)c3F)CC2)C1 [itacitinib]
inactive: 1 nM 1.05% | 8.33 nM 1.83% | 100 nM 0.96% | 833.33 nM -0.18% | 10000 nM -3.04%

C[C@H](N[C@@H](CCc1ccccc1)C(=O)O)C(=O)N1CCC[C@H]1C(=O)O [enalaprilat]
inactive: 1 nM -0.58% | 8.33 nM 1.11% | 100 nM -0.39% | 833.33 nM 1.61% | 10000 nM 2.39%

Oc1c(Cl)cc(Cl)cc1Sc1cc(Cl)cc(Cl)c1O [bithionol]
inactive: 1 nM 0.29% | 8.33 nM 0.59% | 100 nM -0.92% | 833.33 nM -0.55% | 10000 nM 2.32%
